# Results filed as inconclusive are left out. Activity calls are given as the source filed them. Rule for the calls: active = hit-call score of the fitted dose curve at least 0.9, where 1 is the maximum; inconclusive = response in the unintended direction; inactive = score below 0.9.
# Legend:
# [1] = target: Androgen Receptor/SRC-1 Co-activator, AR (gene 367) (UniProt P10275); test: OT_AR_ARSRC1_0960: Odyssey Thera (OT) 16-hour HEK293T Protein-Complementation Assay for Androgen Receptor/SRC-1 Co-activator (AID 2283353);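 note: actives raise the signal above DMSO so potency reflects increased AR and SRC-1 complex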
# Sequence of Androgen Receptor/SRC-1 Co-activator, AR (gene 367) (P10275 whole entry, looked up, the tested form may be a part): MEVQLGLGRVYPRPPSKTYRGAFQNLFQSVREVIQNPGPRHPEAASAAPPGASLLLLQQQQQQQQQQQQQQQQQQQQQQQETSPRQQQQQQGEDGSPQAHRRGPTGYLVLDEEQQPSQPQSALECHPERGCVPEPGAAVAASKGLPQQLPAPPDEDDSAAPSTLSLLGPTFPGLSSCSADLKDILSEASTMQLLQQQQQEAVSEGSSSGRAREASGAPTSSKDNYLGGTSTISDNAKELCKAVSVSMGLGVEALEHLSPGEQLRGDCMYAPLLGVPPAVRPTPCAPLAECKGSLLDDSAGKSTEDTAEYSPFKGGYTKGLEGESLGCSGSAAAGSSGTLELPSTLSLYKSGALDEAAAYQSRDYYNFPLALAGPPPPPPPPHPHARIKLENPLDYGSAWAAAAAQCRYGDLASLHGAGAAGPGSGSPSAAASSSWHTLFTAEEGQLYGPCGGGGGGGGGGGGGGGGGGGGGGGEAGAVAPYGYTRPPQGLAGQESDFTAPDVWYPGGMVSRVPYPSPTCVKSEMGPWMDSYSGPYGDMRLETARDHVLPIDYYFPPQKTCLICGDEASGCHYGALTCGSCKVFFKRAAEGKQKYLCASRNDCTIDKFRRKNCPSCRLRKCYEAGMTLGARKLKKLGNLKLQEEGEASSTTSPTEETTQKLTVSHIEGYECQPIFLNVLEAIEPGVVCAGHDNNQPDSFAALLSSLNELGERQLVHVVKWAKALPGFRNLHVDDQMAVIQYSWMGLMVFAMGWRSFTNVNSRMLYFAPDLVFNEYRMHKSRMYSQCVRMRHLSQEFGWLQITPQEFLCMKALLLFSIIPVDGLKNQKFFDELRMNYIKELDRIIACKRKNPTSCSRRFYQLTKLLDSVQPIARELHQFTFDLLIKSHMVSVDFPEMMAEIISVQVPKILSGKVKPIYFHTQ
# Summary of the method: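 HEK293T cells stably expressing AR and SRC-1 fused to split Venus YFP fragments via (Gly4Ser)2 linkers were dosed for 16 h. Nuclear/cytoplasmic fluorescence ratio at 488 nm, ≥400 cells per image, fitted for gain of signal versus DMSO.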
# [2] = target: Androgen Receptor/SRC-1 Co-activator, AR (gene 367) (UniProt P10275); test: OT_AR_ARSRC1_0480: Odyssey Thera (OT) 8-hour HEK293T Protein-Complementation Assay for Androgen Receptor/SRC-1 Co-activator (AID 2283354);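 note: hits raise the complementation signal above DMSO so AC50 marks enhancers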
# Summary of the method: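 HEK293T cells stably expressing AR and SRC-1 fused to Venus YFP fragments, imaged 8 h after dosing. Complementation fluorescence scored as nuclear/cytoplasmic ratio at 488 nm in at least 400 cells per image; gain fitted versus DMSO.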
# [3] = target: Estrogen receptor beta (Homo sapiens) (UniProt Q92731); test: OT_ER_ERbERb_0480: Odyssey Thera (OT) 8-hour HEK293T Protein-Complementation Assay for Estrogen Receptor-beta/-beta Homodimer (AID 2283357);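 note: active means signal gain over DMSO baseline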
# Sequence of Estrogen receptor beta (Homo sapiens) (Q92731 whole entry, looked up, the tested form may be a part): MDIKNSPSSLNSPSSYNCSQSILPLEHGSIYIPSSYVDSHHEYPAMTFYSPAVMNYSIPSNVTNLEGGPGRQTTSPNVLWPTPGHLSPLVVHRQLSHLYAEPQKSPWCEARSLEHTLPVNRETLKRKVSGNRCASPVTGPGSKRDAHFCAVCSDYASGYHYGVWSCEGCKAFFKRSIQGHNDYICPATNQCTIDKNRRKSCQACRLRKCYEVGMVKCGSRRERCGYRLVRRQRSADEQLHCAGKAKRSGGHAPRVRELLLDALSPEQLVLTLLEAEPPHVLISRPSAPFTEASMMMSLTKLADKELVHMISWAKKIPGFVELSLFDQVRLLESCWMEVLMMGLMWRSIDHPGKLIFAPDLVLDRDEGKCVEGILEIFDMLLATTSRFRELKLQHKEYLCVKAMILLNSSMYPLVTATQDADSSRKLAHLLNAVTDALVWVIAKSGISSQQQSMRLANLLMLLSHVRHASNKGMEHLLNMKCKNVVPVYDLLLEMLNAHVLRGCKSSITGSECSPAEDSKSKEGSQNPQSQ
# Summary of the method: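 Fluorescence intensity, nuclear for agonists and nuclear plus cytoplasmic for antagonists, was quantified by laser scanning cytometry versus vehicle after 8 h treatment. The cells were HEK293T stably carrying ER beta LBD fragment-complementation partners.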
# [4] = target: Estrogen receptor (Homo sapiens) (UniProt P03372); test: OT_ER_ERaERa_1440: Odyssey Thera (OT) 24-hour HEK293T Protein-Complementation Assay for Estrogen Receptor-alpha/-alpha Homodimer (AID 2283349);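 note: hits raise fluorescence above DMSO for agonists and antagonists alike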
# Sequence of Estrogen receptor (Homo sapiens) (P03372 whole entry, looked up, the tested form may be a part): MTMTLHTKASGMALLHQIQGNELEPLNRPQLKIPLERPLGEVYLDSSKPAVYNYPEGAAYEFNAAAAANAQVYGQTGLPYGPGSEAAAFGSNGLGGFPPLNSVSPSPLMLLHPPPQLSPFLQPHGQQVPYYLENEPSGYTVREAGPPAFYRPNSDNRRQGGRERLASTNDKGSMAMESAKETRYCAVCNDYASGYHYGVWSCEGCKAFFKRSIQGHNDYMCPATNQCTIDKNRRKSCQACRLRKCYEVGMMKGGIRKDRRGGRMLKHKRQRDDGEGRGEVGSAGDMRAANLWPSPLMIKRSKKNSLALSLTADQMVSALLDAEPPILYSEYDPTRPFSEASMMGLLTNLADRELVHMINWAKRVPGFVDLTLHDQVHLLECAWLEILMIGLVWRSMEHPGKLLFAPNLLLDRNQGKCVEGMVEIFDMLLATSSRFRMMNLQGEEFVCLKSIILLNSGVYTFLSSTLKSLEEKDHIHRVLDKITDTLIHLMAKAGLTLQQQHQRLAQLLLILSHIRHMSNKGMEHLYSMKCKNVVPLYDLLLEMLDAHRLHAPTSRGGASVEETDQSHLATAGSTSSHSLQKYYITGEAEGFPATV
# Summary of the method: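 HEK293T cells stably expressing the human ER alpha ligand-binding domain (aa 310-547) as a homodimer PCA were dosed for 24 hours. Fluorescence intensity was read by laser scanning cytometry, and gain of signal was fitted relative to DMSO vehicle.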
# [5] = target: T1, Estrogen receptor (Homo sapiens) + Estrogen receptor beta (Homo sapiens) (UniProt P03372+Q92731); test: OT_ER_ERaERb_0480: Odyssey Thera (OT) 8-hour HEK293T Protein-Complementation Assay for Estrogen Receptor-alpha/-beta Heterodimer (AID 2283352)
# T1 sequence (P03372 whole entry, looked up, the tested form may be a part): as above
# T1 sequence (Q92731 whole entry, looked up, the tested form may be a part): as the sequence (Q92731 whole entry, looked up, the tested form may be a part) above
# Summary of the method: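 Fluorescence intensity readout from a protein-fragment complementation reporter in HEK293T; ER-alpha/ER-beta LBD heterodimer. Dosing 8 h. Gain-of-signal fit relative to DMSO negative control; laser scanning cytometry of whole-well cell population.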
# [6] = target: T1, Estrogen receptor (Homo sapiens) + Estrogen receptor beta (Homo sapiens); test: OT_ER_ERaERb_1440: Odyssey Thera (OT) 24-hour HEK293T Protein-Complementation Assay for Estrogen Receptor-alpha/-beta Homodimer (AID 2283356);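 note: heteromer of ER alpha and ER beta binding domains; hits raise reporter fluorescence and both agonists and antagonists give an increase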
# Summary of the method: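 Readout: mean fluorescence intensity in nucleus (agonists) or nucleus plus cytoplasm (antagonists), read by laser scanning cytometer after 24 h compound exposure of HEK293T cells carrying ERα/ERβ LBD fragment-complementation constructs; DMSO baseline.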
# [7] = target: human Peroxisome Proliferator-activated Receptor alpha (PPARa), PPARA (gene 5465) (UniProt Q07869); test: NVS_NR_hPPARa: NovaScreen (NVS) Nuclear Receptor Binding Assay for human Peroxisome Proliferator-activated Receptor alpha (PPARa) (AID 2283359);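 note: activity means loss of TR-FRET signal versus DMSO baseline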
# Sequence of human Peroxisome Proliferator-activated Receptor alpha (PPARa), PPARA (gene 5465) (Q07869 whole entry, looked up): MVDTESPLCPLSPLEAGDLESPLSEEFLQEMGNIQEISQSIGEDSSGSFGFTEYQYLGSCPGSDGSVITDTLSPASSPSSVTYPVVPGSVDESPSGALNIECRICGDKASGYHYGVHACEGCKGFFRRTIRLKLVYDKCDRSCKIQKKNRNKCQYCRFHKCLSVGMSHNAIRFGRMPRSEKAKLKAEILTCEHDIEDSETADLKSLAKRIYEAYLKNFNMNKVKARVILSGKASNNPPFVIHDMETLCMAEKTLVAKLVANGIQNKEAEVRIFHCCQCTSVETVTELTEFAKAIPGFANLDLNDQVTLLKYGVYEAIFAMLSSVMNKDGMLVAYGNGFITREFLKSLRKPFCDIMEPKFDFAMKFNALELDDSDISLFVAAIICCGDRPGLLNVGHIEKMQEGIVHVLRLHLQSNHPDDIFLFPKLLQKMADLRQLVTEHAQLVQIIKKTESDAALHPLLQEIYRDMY
# Summary of the method: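 Cell-free TR-FRET binding assay with extracted PPARα protein, read 1 h after dosing. Primary screen in duplicate at 25 uM, with actives retested in concentration series. Loss of signal versus DMSO.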
# [8] = target: PGR (gene 5241) (UniProt P06401); test: NVS_NR_hPR: NovaScreen (NVS) Nuclear Receptor Binding Assay for human Progestron Receptor (PR) (AID 2283360);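 note: active means loss of bound radioligand signal versus DMSO baseline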
# Sequence of PGR (gene 5241) (P06401 whole entry, looked up): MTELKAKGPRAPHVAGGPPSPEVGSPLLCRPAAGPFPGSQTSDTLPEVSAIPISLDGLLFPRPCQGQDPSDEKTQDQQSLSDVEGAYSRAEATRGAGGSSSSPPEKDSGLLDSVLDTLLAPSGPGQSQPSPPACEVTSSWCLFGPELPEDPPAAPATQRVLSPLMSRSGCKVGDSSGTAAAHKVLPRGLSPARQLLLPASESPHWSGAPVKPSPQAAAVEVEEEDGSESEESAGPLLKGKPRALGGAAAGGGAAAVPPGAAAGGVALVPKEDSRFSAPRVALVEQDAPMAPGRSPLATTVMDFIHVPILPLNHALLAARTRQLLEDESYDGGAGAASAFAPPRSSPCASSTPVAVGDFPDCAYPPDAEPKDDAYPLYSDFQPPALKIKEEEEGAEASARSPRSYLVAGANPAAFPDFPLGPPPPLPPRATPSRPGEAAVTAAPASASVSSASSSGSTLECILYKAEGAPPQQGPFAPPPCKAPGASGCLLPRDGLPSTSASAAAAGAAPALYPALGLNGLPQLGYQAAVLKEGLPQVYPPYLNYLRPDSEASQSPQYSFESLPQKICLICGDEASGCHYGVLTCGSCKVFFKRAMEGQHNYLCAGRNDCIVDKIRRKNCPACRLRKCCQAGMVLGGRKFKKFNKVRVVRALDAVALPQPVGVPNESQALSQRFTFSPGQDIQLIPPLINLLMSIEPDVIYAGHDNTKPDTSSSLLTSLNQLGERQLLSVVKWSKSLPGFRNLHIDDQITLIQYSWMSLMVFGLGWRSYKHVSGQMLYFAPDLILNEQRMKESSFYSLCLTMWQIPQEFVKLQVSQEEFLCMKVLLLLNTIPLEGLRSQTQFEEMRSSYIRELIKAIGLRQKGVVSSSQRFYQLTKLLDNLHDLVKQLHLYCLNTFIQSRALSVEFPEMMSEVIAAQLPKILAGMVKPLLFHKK
# Summary of the method: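 T47D lysate; tritiated or iodinated radioligand; scintillation count at 18 h. DMSO = negative control/baseline. Primary: 25 uM, duplicate. Secondary: concentration series for actives.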
# [9] = target: rat Mineralocorticoid Receptor (MR), Nr3c2 (gene 25672) (UniProt P22199); test: NVS_NR_rMR: NovaScreen (NVS) Nuclear Receptor Binding Assay for rat Mineralocorticoid Receptor (MR) (AID 2283355)
# Sequence of rat Mineralocorticoid Receptor (MR), Nr3c2 (gene 25672) (P22199 whole entry, looked up): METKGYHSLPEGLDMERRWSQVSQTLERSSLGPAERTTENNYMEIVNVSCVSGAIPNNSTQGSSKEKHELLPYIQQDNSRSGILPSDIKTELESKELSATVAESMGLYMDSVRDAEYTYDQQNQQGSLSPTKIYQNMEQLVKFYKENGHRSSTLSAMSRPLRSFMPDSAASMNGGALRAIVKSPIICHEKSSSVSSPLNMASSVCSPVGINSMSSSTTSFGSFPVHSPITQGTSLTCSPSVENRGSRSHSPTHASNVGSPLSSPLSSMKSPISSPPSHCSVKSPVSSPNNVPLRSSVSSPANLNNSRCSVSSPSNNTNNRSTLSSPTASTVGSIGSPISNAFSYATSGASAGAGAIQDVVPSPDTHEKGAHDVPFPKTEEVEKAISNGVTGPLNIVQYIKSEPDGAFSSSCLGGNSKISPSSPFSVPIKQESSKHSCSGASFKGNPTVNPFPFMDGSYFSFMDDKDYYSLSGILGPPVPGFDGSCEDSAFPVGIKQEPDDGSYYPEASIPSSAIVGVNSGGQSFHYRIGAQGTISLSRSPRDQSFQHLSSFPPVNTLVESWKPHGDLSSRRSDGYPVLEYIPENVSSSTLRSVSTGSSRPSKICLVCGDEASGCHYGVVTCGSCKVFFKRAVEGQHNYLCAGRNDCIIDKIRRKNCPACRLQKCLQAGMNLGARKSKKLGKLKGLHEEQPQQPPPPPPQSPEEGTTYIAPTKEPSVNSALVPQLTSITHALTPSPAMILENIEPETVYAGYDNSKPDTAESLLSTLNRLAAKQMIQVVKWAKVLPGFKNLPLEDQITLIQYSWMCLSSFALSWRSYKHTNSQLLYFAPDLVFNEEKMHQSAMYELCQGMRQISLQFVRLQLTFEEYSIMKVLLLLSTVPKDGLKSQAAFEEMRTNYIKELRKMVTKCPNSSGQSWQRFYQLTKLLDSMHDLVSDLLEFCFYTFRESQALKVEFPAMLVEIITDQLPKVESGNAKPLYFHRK
# Summary of the method: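 Cell-free radioligand binding to mineralocorticoid receptor from adrenalectomized rat brain supernatant, scintillation counting after 24 h. Primary screen in duplicate at 25 uM; actives retested in concentration series. Loss of specific binding versus DMSO.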
# [10] = target: Retinoic acid receptor alpha (Homo sapiens) (UniProt P10276); test: NVS_NR_hRARa_Agonist: NovaScreen (NVS) Nuclear Receptor Binding Assay for human Retinoic Acid Alpha Receptor Agonism (RAR) (AID 2283361)
# Sequence of Retinoic acid receptor alpha (Homo sapiens) (P10276 whole entry, looked up): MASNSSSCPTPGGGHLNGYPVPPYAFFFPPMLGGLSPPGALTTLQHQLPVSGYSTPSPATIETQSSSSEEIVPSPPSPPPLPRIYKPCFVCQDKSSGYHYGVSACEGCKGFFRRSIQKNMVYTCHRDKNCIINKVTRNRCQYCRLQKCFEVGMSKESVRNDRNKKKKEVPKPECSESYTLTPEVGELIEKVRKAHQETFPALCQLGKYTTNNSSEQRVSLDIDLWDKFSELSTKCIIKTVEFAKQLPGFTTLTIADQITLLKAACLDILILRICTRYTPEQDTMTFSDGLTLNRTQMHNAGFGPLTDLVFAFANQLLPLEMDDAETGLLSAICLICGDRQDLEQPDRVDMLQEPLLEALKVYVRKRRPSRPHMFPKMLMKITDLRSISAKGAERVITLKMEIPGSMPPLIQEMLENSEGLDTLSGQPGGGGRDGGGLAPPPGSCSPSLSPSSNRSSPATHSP
# Summary of the method: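 Cell-free TR-FRET binding readout with extracted receptor protein, read 2 hours after dosing; gain-of-signal fitted relative to DMSO. Screened in duplicate at 25 uM, actives then run in concentration-response.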
compound,measurement,setting,value
O=C1CCCO1,outcome,[1],inactive
same,outcome,[2],inactive
same,outcome,[3],inactive
OCCOCCO,outcome,[4],inactive
same,outcome,[5],inactive
same,outcome,[6],inactive
same,outcome,[3],inactive
CCCCOC(=O)c1ccccc1C(=O)OCc1ccccc1,AC50,[3],12.6 µM (active)
same,outcome,[7],inactive
C1=Cc2cccc3cccc1c23,outcome,[8],inactive
C=CCc1ccc2c(c1)OCO2,outcome,[3],inactive
same,outcome,[7],inactive
CO[C@@H]1[C@H](OC(=O)NC(=O)CCl)CC[C@]2(CO2)[C@H]1[C@@]1(C)O[C@@H]1CC=C(C)C,outcome,[4],inactive
same,AC50,[1],10.7 µM (active)
same,AC50,[2],20.1 µM (active)
same,outcome,[6],inactive
same,outcome,[3],inactive
CN(C)c1ccc(C(=O)c2ccc(N(C)C)cc2)cc1,outcome,[9],inactive
same,outcome,[3],inactive
c1ccc2c(c1)-c1cccc3cccc-2c13,AC50,[3],37 µM (active)
same,outcome,[8],inactive
same,outcome,[10],inactive
c1ccc(C2CO2)cc1 (stereo not drawn),outcome,[9],inactive
same,outcome,[8],inactive
c1ccc2c(c1)oc1ccccc12,outcome,[3],inactive
COC(=O)Nc1nc2ccccc2[nH]1,AC50,[1],3.78 µM (active)
same,outcome,[2],inactive
same,outcome,[3],inactive
Clc1ccccc1Cl,outcome,[3],inactive
O=[N+]([O-])c1ccc(Oc2ccc(Cl)cc2Cl)cc1,outcome,[3],inactive
[As]#[In],outcome,[8],inactive
CCCCCCCCOC(=O)c1ccc(C(=O)OCCCCCCCC)c(C(=O)OCCCCCCCC)c1,outcome,[3],inactive
same,outcome,[8],inactive
CN(C)C(=O)Nc1ccc(Cl)cc1,outcome,[3],inactive
OCCCBr,outcome,[4],inactive
same,outcome,[5],inactive
same,outcome,[6],inactive
same,outcome,[3],inactive
CS(=O)(=O)NC(=O)c1cc(Oc2ccc(C(F)(F)F)cc2Cl)ccc1[N+](=O)[O-],outcome,[7],inactive
CC(C)(C)OOC(=O)c1ccccc1,outcome,[3],inactive
same,outcome,[7],inactive
CN(C)c1ccccc1,outcome,[3],inactive
COC(=O)c1ccccc1N,outcome,[3],inactive
CC(O)CCO (stereo not drawn),outcome,[3],inactive
CC(C)N(Cc1ccccc1)C(=O)C(C)(C)C,outcome,[1],inactive
same,outcome,[2],inactive
same,AC50,[3],50 µM (active)
CCN(CC)CCO,outcome,[3],inactive
same,outcome,[8],inactive
O=[N+]([O-])C(Br)(CO)CO,outcome,[4],inactive
same,AC50,[1],71 µM (active)
same,AC50,[2],72.1 µM (active)
same,outcome,[6],inactive
same,outcome,[3],inactive
same,outcome,[7],inactive
Cc1ccc(N=C=O)cc1N=C=O,outcome,[8],inactive
Cc1ccc(N)c(N)c1,outcome,[3],inactive
ClCCOCCCl,outcome,[3],inactive
